From PubChem
This is one part of a sample in which hits are shown more often than they occur.
DUX4 txn inh – inhibitors of DUX4-driven ZSCAN4 reporter expression, primary screen, 293T cells, Gaussia and Italica luciferase; 293T-iDUX4 ZSCAN4-Gaussia luciferase reporter, 24 h; active compounds read low; hit rate 0.8% among 37,000; activity change, negative = inhibition, % (concentration not given with the values);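 active = mean inhibition of at least 10% in the main channel, exceeding the control channel by a set limit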;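 note: 0% = median of neutral control wells and -100% = median of positive control wells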
* hit, by the source's call; ! = not confirmed by another sample.

SMILES	DUX4 txn inh
COc1ccc(S(=O)(=O)N2CCCCN3[C@H](CO)[C@@H](c4ccc(C#CC(C)C)cc4)[C@@H]3C2)cc1	1
Cc1cccc(S(=O)(=O)N2CCCCN3[C@H](CO)[C@H](c4ccc(-c5ccncc5)cc4)[C@H]3C2)c1	-7
CC(C)NC(=O)Nc1ccc2c(c1)CC(=O)N([C@H](C)CO)C[C@H](C)[C@H](CN(C)Cc1ccncc1)O2	0
O=C(Nc1ccc(F)cc1)N1CC(=O)N2[C@@H](CO)[C@H](c3ccc(C#CC4CC4)cc3)[C@@H]2C1	7
C[C@H](CO)N1C[C@H](C)[C@H](CN(C)Cc2ccc(O)cc2)OCc2ccccc2-c2c(n(C)c3ccccc23)C1=O	-2
CCCC(=O)N1CC2(C1)CN(Cc1ccc(Cl)cc1)[C@@H](CO)c1[nH]c3cc(OC)ccc3c12	-85*
O=C(C[C@H]1CC[C@H](NC(=O)C2CCC2)[C@@H](CO)O1)NCc1ccncc1	2
O=C(C[C@@H]1CC[C@@H]2[C@H](COC[C@H](O)CN2C(=O)c2ccccc2F)O1)NCc1ccc(Cl)c(Cl)c1	-2
COc1ccc2c3c([nH]c2c1)[C@H](CO)N(C(=O)Cc1ccccc1)CC31CCN(C)CC1	2
CCCNC(=O)N1[C@H](CO)[C@@H](c2ccccc2)C12CN(C(=O)CC)C2	9
C[C@@H]1CN([C@@H](C)CO)S(=O)(=O)c2ccc(Br)cc2O[C@H]1CN(C)C(=O)Nc1ccc2c(c1)OCO2	0
O=C(C[C@@H]1C[C@H]2c3cc(NC(=O)CC4CC4)ccc3O[C@H]2[C@@H](CO)O1)NCc1cc(F)ccc1F	7
COc1ccc(CN(C)C[C@@H]2OCc3cnnn3CCCC(=O)N([C@@H](C)CO)C[C@H]2C)cc1	-3
CC(C)CC#Cc1ccc([C@H]2[C@H](CO)N3C(=O)CN(C(=O)c4cccc(F)c4)C[C@@H]23)cc1	-38*
N#Cc1cccc(-c2ccc(C3[C@@H]4CN(C(=O)Cc5ccncc5)C[C@H]3N4)cc2)c1 (some centres undefined)	-26*!
OC[C@H]1[C@H](c2ccc(-c3ccccc3F)cc2)[C@@H]2CN(Cc3ccncc3)CCCCN12	2
C/C=C/c1ccc([C@H]2[C@@H](CO)N3C(=O)CN(Cc4ccc(C(=O)OC)cc4)C[C@@H]23)cc1	10
COc1ccccc1NC(=O)N1C[C@H](O)COC[C@H]2O[C@H](CC(=O)NCCc3ccncc3)CC[C@@H]21	8
CCCNC(=O)N1[C@H](C#N)[C@@H](c2ccccc2-c2ccc(F)cc2)[C@@H]1CO	3
N#C[C@@H]1[C@@H](c2ccccc2-c2cccc(F)c2)[C@@H](CO)N1C(=O)NC1CCCCC1	-29*
Cc1ccccc1S(=O)(=O)N1CCCCN2[C@@H](CO)[C@@H](c3ccc(-c4cccnc4)cc3)[C@@H]2C1	0
O=C(Cc1ccccc1)N1CC[C@H]2[C@H](CO)Nc3ccc(C#Cc4cccc(F)c4)cc3[C@H]21	-4
C/C=C/c1ccc([C@@H]2[C@H](CO)N3C(=O)CN(Cc4ccccc4)C[C@@H]23)cc1	26
COc1cccc(S(=O)(=O)N2CCCCN3[C@@H](CO)[C@@H](c4ccc(C#CCC(C)C)cc4)[C@@H]3C2)c1	-30*
CCC(=O)N1CC(=O)N2[C@H](C1)[C@@H](c1ccc(-c3ccc(C#N)cc3)cc1)[C@@H]2CO	5
SMILES	DUX4 txn inh
C[C@H](CO)N1C[C@H](C)[C@@H](CN(C)C(=O)Nc2ccc3c(c2)OCO3)Oc2cc(C#Cc3cccnc3)ccc2S1(=O)=O	-2
COc1ccc2c3c([nH]c2c1)[C@@H](CO)N(Cc1ccncc1)CC31CN(C(=O)c2cccnc2)C1	18
CCNC(=O)C[C@@H]1CC[C@@H]2[C@@H](COc3ccc(NC(=O)c4ccc(F)c(F)c4)cc3C(=O)N2C)O1	-2
COCC#Cc1ccc([C@@H]2[C@@H](CO)N3CCCCN(Cc4cccnc4)C[C@H]23)cc1	9
CN1c2ccc(Br)cc2[C@H]2[C@H](CCN2C(=O)Nc2ccc(F)cc2)[C@@H]1CO	16
O=C(c1ccncc1)N1CC(=O)N2[C@@H](CO)[C@H](c3ccc(C#CCC4CCCC4)cc3)[C@@H]2C1	-2
O=C(C1CCCC1)N1C[C@@H]2N[C@H](C1)C2c1ccc(-c2ccncc2)cc1 (some centres undefined)	-28*!
N#Cc1ccc(-c2ccc(C3[C@@H]4CN(C(=O)c5ccncc5)C[C@H]3N4)cc2)cc1 (some centres undefined)	-6
